In PubChem BioAssay (NCI) one finds growth data, which are given here for eight molecules.

Among the test systems are NCI-H23 lung; NCI-H226 lung; NCI-H322M lung; HOP-62 NSCLC; NCI-H460 lung; HOP-92 NSCLC; NCI-H522 lung; A549/ATCC NSCLC; 786-0 renal; COLO 205 colon; DU-145 prostate; K-562 leukemia; MALME-3M melanoma; MDA-MB-231 breast; RXF 393 renal; SF-268 CNS; SF-295 CNS; SF-539 CNS; UACC-257 melanoma; M14 melanoma.
Holding throughout (experiment): NCI-60 one-dose screen, 48 h (100 = growth as untreated, 0 = no growth, -100 = all killed)
Settings in all cases: 10 µM unless noted

About 83,000 compounds went through this panel and 20% of them were active in at least one assay; those are over-represented in the sample as a whole.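 For each line, cells grew in 96-well plates with the test compound present at a single concentration for 48 hours.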 Values without a mark were called inactive. The source made the active and inactive calls. How the source made its calls: active means growth percent below 10; inactive means the rest.

Consider `CCN(CC)CCC(CNc1ccnc2cc(Cl)ccc12)c1ccccc1` (stereo not given), for which the growth in the experiment with NCI-H23 lung is 80.3%; in the experiment with NCI-H226 lung it was 63%; in the experiment on NCI-H322M lung, 93.7%; with HOP-62 NSCLC, 78.4%; in the experiment on NCI-H460 lung, 67.7%; with HOP-92 NSCLC, 21.1%. For the same molecule, the growth in the experiment with NCI-H522 lung is 18%; in the experiment with A549/ATCC NSCLC, 70.4%; in the experiment with 786-0 renal it was 69.8%; in the experiment with COLO 205 colon, -39% (active); in the experiment with DU-145 prostate it was 89.4%; in the experiment with K-562 leukemia it was 2.5% (active). The growth in the experiment with MALME-3M melanoma is -47.1% (active); in the experiment with MDA-MB-231 breast, 43%; with RXF 393 renal, -21% (active); in the experiment with SF-268 CNS, 78.3%; in the experiment with SF-295 CNS, -21.4% (active); in the experiment on SF-539 CNS it was -15.2% (active). The growth in the experiment with UACC-257 melanoma is -78.2% (active); in the experiment with M14 melanoma, -83.9% (active).
For the molecule `CC(C)(C)n1cc(-c2ccnc(NCCCNS(=O)(=O)c3ccc(C(F)(F)F)cc3)c2)c(-c2cccc(O)c2)n1`, the growth is 37.8% in the experiment on NCI-H23 lung; 42% in the experiment on NCI-H226 lung; 35.1% with NCI-H322M lung; 54.8% with HOP-62 NSCLC; -48.5% (active) in the experiment with NCI-H460 lung; 22.7% with HOP-92 NSCLC. For the same molecule, the growth in the experiment on NCI-H522 lung was -13.3% (active); with A549/ATCC NSCLC it was 21.5%; with 786-0 renal, -17.3% (active); with COLO 205 colon, -59.1% (active); with DU-145 prostate, 46.3%; in the experiment on K-562 leukemia, 3% (active). Besides, the growth in the experiment on MALME-3M melanoma is -18% (active); with MDA-MB-231 breast, 1.39% (active); in the experiment on RXF 393 renal, -3.46% (active); in the experiment with SF-268 CNS, 36.3%; in the experiment with SF-295 CNS, 1.72% (active); in the experiment with SF-539 CNS, 19.8%. For the same molecule, the growth in the experiment on UACC-257 melanoma is 17.2%; in the experiment with M14 melanoma, 1.32% (active).
Turning to `O=C(CCl)N(C1CCCCC1)C1CCCCC1`, the growth with NCI-H23 lung is 87.9%; with NCI-H226 lung it was 105%; with NCI-H322M lung, 98.8%; in the experiment on HOP-62 NSCLC, 119%; with NCI-H460 lung it was 107%; with HOP-92 NSCLC, 92.8%. Also, the growth in the experiment on NCI-H522 lung is -36.8% (active); in the experiment on A549/ATCC NSCLC, 115%; with 786-0 renal, 99.3%; in the experiment on COLO 205 colon, 109%; in the experiment on DU-145 prostate it was 112%; in the experiment with K-562 leukemia, 104%. Further, the growth is 112% in the experiment with MALME-3M melanoma; 120% in the experiment with MDA-MB-231 breast; 107% in the experiment with RXF 393 renal; 103% in the experiment with SF-268 CNS; 98.3% in the experiment on SF-295 CNS; 105% in the experiment on SF-539 CNS. For the same molecule, the results for the growth with UACC-257 melanoma and in the experiment with M14 melanoma were 105% and 96.2%, respectively.
On to `Cn1cc(-c2cnc3ccc(NC(=O)Nc4ccc(F)c(Br)c4)cc3n2)cn1`, for which the growth was 32% in the experiment on NCI-H23 lung; 16.7% in the experiment with NCI-H226 lung; 46.3% with NCI-H322M lung; 0.864% (active) with HOP-62 NSCLC; 32.4% with NCI-H460 lung; -15.5% (active) in the experiment on HOP-92 NSCLC. The growth is 8.07% (active) in the experiment with NCI-H522 lung; 22.5% with A549/ATCC NSCLC; 38.7% in the experiment with 786-0 renal; 1.03% (active) with COLO 205 colon; 39.4% in the experiment on DU-145 prostate; 11.2% in the experiment on K-562 leukemia. The growth with MALME-3M melanoma was 35.9%; with MDA-MB-231 breast it was 23.4%; in the experiment with RXF 393 renal it was -22.3% (active); in the experiment with SF-268 CNS, 49.6%; with SF-295 CNS, -3.9% (active); in the experiment on SF-539 CNS it was 52.9%. Moreover, the growth is 47.6% in the experiment on UACC-257 melanoma and 4.13% (active) with M14 melanoma.
With `COc1cccc(/C=C/C(=O)Nc2cc(OC)c3c(c2)OCO3)c1`, the growth was 97.1% in the experiment with NCI-H23 lung; 99.2% with NCI-H226 lung; 102% with NCI-H322M lung; 99.7% in the experiment on HOP-62 NSCLC; 100% in the experiment with NCI-H460 lung; 86.5% in the experiment on HOP-92 NSCLC. Further, the growth with NCI-H522 lung was 87.4%; in the experiment on A549/ATCC NSCLC, 98.3%; in the experiment on 786-0 renal, 91.3%; in the experiment on COLO 205 colon, 109%; in the experiment with DU-145 prostate, 94.7%; with K-562 leukemia, 92.1%. The growth in the experiment on MALME-3M melanoma is 96.4%; with MDA-MB-231 breast, 83.5%; in the experiment on RXF 393 renal, 103%; in the experiment on SF-268 CNS, 98.2%; in the experiment with SF-295 CNS it was 89.8%; with SF-539 CNS, 111%. Further, the growth in the experiment on UACC-257 melanoma is 96.8%; in the experiment with M14 melanoma, 104%.
As for `S=C(S)NCCc1c[nH]c2ccccc12`, the growth in the experiment with NCI-H23 lung is 99%; in the experiment with NCI-H226 lung, 66.5%; in the experiment with NCI-H322M lung, 99.9%; with HOP-62 NSCLC it was 106%; in the experiment with NCI-H460 lung, 103%; in the experiment on HOP-92 NSCLC, 99.2%. Moreover, the growth with NCI-H522 lung is 79.8%; with A549/ATCC NSCLC, 99.4%; in the experiment on 786-0 renal, 100%; in the experiment with COLO 205 colon, 125%; in the experiment on DU-145 prostate, 107%; in the experiment with K-562 leukemia, 93.3%. For the same molecule, the growth in the experiment with MALME-3M melanoma was 99.1%; in the experiment with MDA-MB-231 breast, 91.1%; in the experiment on RXF 393 renal, 106%; with SF-268 CNS, 89.7%; in the experiment on SF-295 CNS, 95.7%; in the experiment with SF-539 CNS, 101%. Also, the growth is 104% in the experiment on UACC-257 melanoma and 95.2% in the experiment with M14 melanoma.
`Brc1cccc(-c2cc(-c3ccc4nccnc4c3)[nH]n2)c1`: the growth in the experiment on NCI-H23 lung was 46.5% [25 µM]; in the experiment with NCI-H226 lung, 22.4% [25 µM]; in the experiment on NCI-H322M lung it was 50.5% [25 µM]; in the experiment with HOP-62 NSCLC, 30.1% [25 µM]; with NCI-H460 lung, 4.81% [25 µM] (active); in the experiment with HOP-92 NSCLC it was 55.5% [25 µM]. For the same molecule, the growth was -5.69% [25 µM] (active) with NCI-H522 lung; 31.2% [25 µM] in the experiment on A549/ATCC NSCLC; 35.1% [25 µM] in the experiment on 786-0 renal; -24.7% [25 µM] (active) with COLO 205 colon; 17.7% [25 µM] in the experiment on DU-145 prostate; 11.9% [25 µM] with K-562 leukemia. Further, the growth is 59.2% [25 µM] in the experiment on MALME-3M melanoma; 28.3% [25 µM] with MDA-MB-231 breast; -12.8% [25 µM] (active) in the experiment with RXF 393 renal; 41.1% [25 µM] with SF-268 CNS; 7.1% [25 µM] (active) in the experiment on SF-295 CNS; -35.2% [25 µM] (active) with SF-539 CNS. In addition, the growth with UACC-257 melanoma was 91.2% [25 µM]; with M14 melanoma it was 23.5% [25 µM].
On to `CCCC(=O)Oc1ccc(/C(=C(\C)c2ccccc2)c2ccc(OCCN(CC)CC)cc2)cc1`, for which the growth with NCI-H23 lung is 87.6%; with NCI-H226 lung, 99.3%; with NCI-H322M lung, 83.3%; in the experiment with HOP-62 NSCLC, 92.9%; in the experiment on NCI-H460 lung, 69.8%; with HOP-92 NSCLC, 57.7%. In addition, the growth is 72.1% in the experiment with NCI-H522 lung; 67.2% in the experiment with A549/ATCC NSCLC; 71% with 786-0 renal; 51% in the experiment on COLO 205 colon; 102% in the experiment on DU-145 prostate; 16% in the experiment with K-562 leukemia. Further, the growth is 70.3% in the experiment on MALME-3M melanoma; 92.6% in the experiment with MDA-MB-231 breast; 61.1% with RXF 393 renal; 77.2% in the experiment with SF-268 CNS; 91.4% in the experiment with SF-295 CNS; 60.4% in the experiment with SF-539 CNS. The growth is 67.6% in the experiment on UACC-257 melanoma and 40.7% with M14 melanoma.
